Max response data for 67 compounds are collected here from PubChem BioAssay AID2314 (National Center for Advancing Translational Sciences (NCATS), 2010).

Screen size: about 300,000 compounds; about 37,000 (12%) were called active. Many of the other results were omitted from the sample, so actives are more common in it than they were. Unmarked numbers belong to inactive results. Cut-off read from the data, not from the text of the source: active = max response mostly above about 13% (no sharp cut-off); inactive = mostly below about 14%.

This assay is described as follows: Cycloheximide Counterscreen for Small Molecule Inhibitors of Shiga Toxin. Note: read at 38.3 µM for the half of the compounds with a filed dose; 0% is about no effect. The note with it: cell reporter, cycloheximide protein synthesis inhibition counterscreen; active compounds read high. (In general: The purpose of a counterscreen is to sort out artefacts and off-target activity.)
Regarding `CCN(CC)CCNC(=O)c1ccc(NS(=O)(=O)c2ccc3c(c2)OCCO3)cc1`, the max response was 2.7%.

For `COc1cccc(OC)c1C(=O)Nc1nnc(C(C)C)s1`, the max response is -1.98%. Consider `CC(NC(=O)Cn1cc(C(F)(F)F)cc(Cl)c1=O)c1ccccc1` (configuration not stated), for which the max response was 11.8%. The value for `CCc1ccc(NC(=O)CN2C(=O)CSC2=O)cc1` was 24.5% (active); that for `O=C1OCCN1C(=O)[C@H]1[C@H](c2ccc(Cl)cc2)C(c2cccc(Cl)c2)=NN1c1ccc(Br)cc1` was 1.68%; that for `CN(CCc1ccccc1)c1ccc([N+](=O)[O-])cn1` was 0.432%.

Regarding `Cc1ccc(C(=O)NNC(=O)OC(C)(C)C)c(Cl)c1`, the max response is 23.3% (active). As to `COc1ccc(CCN2C(=O)N(c3ccc(OC)cc3)C(=O)C2CC(=O)Nc2ccc(OC)cc2)cc1` (configuration not stated), the max response is 1.2%. As for `C=CCNC(=O)c1ccc(C)c(Br)c1`, the figure is 5.91%; as for `CCOc1ccc(C(=O)Nc2ccncc2)cc1`, 23.7% (active). Turning to `CCCc1cc(=O)[nH]c(SCC(=O)Nc2sc3c(c2C#N)CCCC3)n1`, the max response is -1.28%.

In the case of `COC(=O)c1ccc(NC(=S)NN2CCOCC2)cc1`, the max response is 20.6% (active). As for `COc1ccc(C(=O)Nc2ccc(NC(=O)C(C)C)nc2)cc1`, the figure is 2.34%; as for `CCC(C)C(NC(=O)C1CCC(=O)N1C(=O)OCc1ccccc1)C(=O)NC(C(=O)N1CCCC1C(N)=O)C(C)CC` (configuration not stated), -2.75%; as for `Cc1cccc(/C=N/NC(=O)CNc2cccc3ccccc23)n1`, 45.5% (active). As for `CCC(=O)OCCNc1nc(-c2ccccc2)nc2ccccc12`, the figure is 1.39%.

Take `CN(CC(=O)O)S(=O)(=O)c1ccc2oc3ccccc3c2c1`: the max response is 1.18%. As for `NNC(=O)CSc1nnc(-c2ccccc2)n1-c1ccccc1`, the figure is -4.61%.

For `CC(=O)Nc1ccc(NC(=O)c2sc3nc4c(c(-c5ccc(C)cc5)c3c2N)CCC4)cc1`, the max response was 0.359%. The value for `CCn1c(=N)n(CC(=O)c2cccc(OC)c2)c2ccccc21` was 35.3% (active); that for `CC1=C(C(=O)NC2CC(C)(C)Cc3c2cnn3-c2ccc(C)cc2)OCCO1` (configuration not stated) was 10.7%; that for `CC(=O)Nc1ccc(S(=O)(=O)N2CCN(C(=O)c3ccccc3F)CC2)cc1` was 6.62%. As for `COc1ccc(N=Nc2ccc(O)c(P(=O)(c3ccccc3)c3ccccc3)c2)cc1`, the figure is -8.38%. As for `COc1ccc(C(=O)NCc2nnc(SCC(=O)NC3=NCCS3)n2C)cc1`, the figure is -2.2%; as for `COc1ccc(Cn2c(-c3ccc(Cl)cc3)c[n+]3ccccc23)cc1`, 50.5% (active). As for `COc1cc(/C=C2/C(=O)ON=C2C)ccc1OCc1ccccc1F`, the max response was 76% (active).

As to `C=C1CCN(C(CC(C)C)C(=O)NCc2cc(OC)c(OC)c(OC)c2)S(=O)(=O)c2ccccc21` (configuration not stated), the max response was -2.25%. As for `COc1ccc(NC(=O)Cn2c(-c3ccc(OC)cc3)cn(-c3ccc(C)cc3)c2=O)cc1`, the figure is 27.2% (active); as for `Cn1c(=O)[nH]c(=O)c2c1nc(Br)n2CCCCSc1nc2ccccc2o1`, -4.25%. As for `COc1ccc(C)cc1S(=O)(=O)NCCc1ccccc1`, the figure is -1.77%. As for `Cc1ccc(C(=O)NC(=S)NCCN2CCOCC2)cc1`, the figure is 31.2% (active).

Take `CON(C)S(=O)(=O)c1ccc2c(c1)NC(=O)C1CCCN21` (configuration not stated): the max response was -1.81%. As for `COc1cccc(N(C(=O)CNC(=O)c2ccco2)C(C(=O)NC2CCCCC2)c2cccnc2)c1` (configuration not stated), the figure is -2.98%. The value for `COc1ccc(/C=N/S(=O)(=O)c2ccccc2)cc1OC` was -3.6%; that for `O=C(N/N=C/c1c(Cl)[nH]c2ccccc12)c1sc2ccccc2c1Cl` was 12.8% (active); that for `COc1ccc(N2C(=O)C3C(C2=O)C(C(=O)c2ccccc2)N2CCCC32)cc1` (configuration not stated) was 2.35%.

Turning to `CC(Sc1nnc(COc2ccccc2)n1-c1ccccc1)C(=O)O` (configuration not stated), the max response was -3.12%. The value for `O=C(CC1SC(=Nc2ccccc2)N(Cc2ccccn2)C1=O)Nc1cccc(Cl)c1` (configuration not stated) was 14.9% (active); that for `CC(=O)c1ccc(NC(=O)CCc2nnc3ccc(NCc4ccco4)nn23)cc1` was 40.6% (active). As for `CCOC(=O)C1(Cc2cccc(OC)c2)CCN(C(C)CC(C)(C)O)CC1` (configuration not stated), the figure is -3.86%; as for `Cc1ccc(-n2c(SCC(=O)Nc3ccc4c(c3)OCO4)nnc2-c2ccoc2C)cc1`, -6.42%. As for `CCOc1ccc(C(CC(=O)O)NC(=O)Cc2ccccc2)cc1OC` (configuration not stated), the figure is -1.44%. As to `O=C(Nc1nccs1)c1cc(S(=O)(=O)N2CCOCC2)c(Cl)cc1Cl`, the max response is -3.9%. The value for `Cc1c(C)c2c(OCC(=O)N[C@@H](C(=O)O)c3ccccc3)cc3c(c2oc1=O)CCC(C)(C)O3` was 0.453%.

Consider `O=C(CN1CCCCCC1)Nc1ccc(Cl)cc1F`, for which the max response is 8.65%. With `CC(=O)c1cnc(SCCN2C(=O)c3ccccc3C2=O)nc1C`, the max response is 6.2%. As for `Cc1cc(C)c(OCC(=O)N/N=C/c2ccco2)c(C)c1`, the figure is -3.21%; as for `Cn1c(=O)c2ccccc2n(CC(=O)Nc2ccc3c(c2)OCCO3)c1=O`, -8.73%. The value for `COc1ccc(-c2nc(CS(=O)CC(=O)NCc3ccccn3)c(C)o2)cc1` (configuration not stated) was 7.49%; that for `Cc1nn(-c2ccccc2)c(=O)c2noc(C)c12` was -1.05%; that for `O=C(Nc1cccc(NC(=O)c2cccc(F)c2)c1)c1ccccc1` was 9.34%. For `C#CCOc1ccc(/C=C2/C(=O)ON=C2C)cc1OCC`, the max response is 3.92%.

In the case of `CCOc1ccc(NC(=O)CN(C)CC(=O)Nc2cccc(Cl)c2C)cc1OCC`, the max response is -1.94%. The value for `CCCN(CCC)C(=O)C1c2ccccc2Oc2ccccc21` was 3.35%. The value for `Cc1ccc(NC(=O)Cn2nc(C)c3ccccc3c2=O)c(C)c1` was -1.38%. The value for `COc1cc(-c2n[nH]c(=S)n2Cc2ccccc2)cc(OC)c1OC` was -3.31%. On to `O=C(O)c1ccc(COCC(F)(F)F)cc1`, for which the max response was -3.85%. Consider `Cc1cc(C)c(C(=O)CSc2nc(C)cc(=O)[nH]2)c(C)c1`, for which the max response was 6.02%. For the compound `Cc1ccc(OCCCCc2c(C)n[nH]c2C)cc1`, the max response was 7.68%. The value for `COc1ccc(N(CC(=O)NC(C)(C)C)C(=O)c2ccco2)cc1` was 1.33%. As for `O=C(COC(=O)c1cccc(Br)c1)Nc1cccc2c1C(=O)c1ccccc1C2=O`, the figure is 25.2% (active).

Consider `COc1ccc(C)cc1N(C(=O)Cn1nnc(-c2ccc(C)o2)n1)C(C(=O)NC1CCCC1)c1ccncc1` (configuration not stated), for which the max response was -6.77%. For the compound `COc1ccc2c(c1)c(=O)c(C(=O)c1ccc(Cl)cc1)cn2CC(=O)Nc1ccc(F)cc1`, the max response is -2.23%. The value for `Nc1ccc2nn(-c3ccc(Cl)cc3)nc2c1` was 39.4% (active); that for `CCCn1c(C(O)c2ccc(OCC)cc2)nc2ccccc21` (configuration not stated) was -3.7%; that for `CSc1ccccc1N1CCN(CCCCCC(=O)NC2CCCc3ccccc32)CC1` (configuration not stated) was -7.34%.

Regarding `COc1ccc(C2CC(c3cccs3)=Nc3ccccc3S2)cc1OC` (configuration not stated), the max response was 30.8% (active).
